Lassa entry inh – blocks Lassa virus binding to or entry into cells; Lassa virus pseudotype entry inhibition, cell reporter; Potency, µM (top dose mostly 37.9 µM), without a hit: top-dose activity change, negative = inhibition, usual class: inhibitors; 300,000 tested, 1.2% active; calls by dose curve; tested in HEK293 cells; also: nearly all actives have a fitted effect of over 50% in size
FMDV antiviral – blocks foot and mouth disease virus; 410,000 tested, 1.2% active; FMDV antiviral cell-based qHTS; Potency, µM (series often up to 57.9 µM), inactives show top-dose activity change, negative = inhibition, usual class: inhibitors; AID 1159524; calls by dose curve; tested in HEK293T cells; also: read-out not given here; nearly all actives have a fitted effect of over 45% in size
MARV entry inh – inhibitors of Marburg virus binding or cell entry | Potency, µM (series often up to 37.8 µM), inactives show top-dose activity change, negative = inhibition, hits mostly inhibitors | Marburg virus pseudotyped entry inhibition, cell reporter | 300,000 tested, 1.8% active; calls by dose curve; tested in HEK293 cells
Sm TGR block – S. mansoni TGR enzyme inhibition; Q962Y6; purified TGR, DTNB reduction, TNB absorbance 405 nm; Potency, µM (doses to about 114 µM), for inactives: at the top dose activity change, negative = inhibition, most hits filed as inhibitors; 360,000 tested, 3% active; AID 485364; active = well fitted inhibition curve with a large enough effect; inconclusive = small, poorly fitted or top-dose-only effect; inactive = no such curve, though single readings can be large or run the other way; also: nearly all actives have a fitted effect of over 60% in size
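First, TGR (20 nM dispensed) and NADPH were mixed with compound. Second, a 15 min room-temperature incubation followed. Third, further NADPH and then DTNB were added to start the reaction. Finally, TNB absorbance was monitored kinetically.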
Vaccinia Venus – inhibitors of vaccinia virus (Venus reporter); Vaccinia virus Venus reporter expression, fluorescence; 330,000 tested, 0.46% active; Potency, µM (titrated, usually from 36.5 µM), inactives show at the highest dose activity change, negative = inhibition, hits mostly inhibitors; calls by dose curve; tested in A549 cells; also: nearly all actives have a fitted effect of over 30% in size
VACV mCherry inh – vaccinia inhibition (mCherry reporter); AID 720579; 310,000 tested, 0.63% active; Vaccinia virus mCherry reporter infection, fluorescence; Potency, µM (doses to about 36.5 µM), inactives show at the highest dose activity change, negative = inhibition, actives largely listed as inhibitors; calls by dose curve; tested in A549 cells; also: nearly all actives have a fitted effect of over 35% in size
* marks the source's active call; other numbers are inactive results; i = inactive; ? = inconclusive; . = no result shown; [ ] = another dose, or the depositor's remark. Hits are enriched below; roughly 5.4% of the tested compounds scored in any of these assays. % is scaled to controls: 0 for no effect and ±100 for the full control effect; potency is read from the fitted curve at half-maximal effect.

SMILES	Lassa entry inh	FMDV antiviral	MARV entry inh	Sm TGR block	Vaccinia Venus	VACV mCherry inh
S=c1[nH]c2ccc3ccccc3c2[nH]1	?	-13%	-3%[46.1 µM]	.	1%	i
O=C1CC(c2cccc(O)c2)c2c(nc(SCc3ccccc3F)[nH]c2=O)N1 (centres undefined)	17%[46.1 µM]	-1%	19%[46.1 µM]	-6%	3%	i
O=C(C1=NN[C@@H]2C(=O)N(c3cccc(F)c3)C(=O)[C@H]12)c1ccc2ccccc2n1	12%	-2%	29%	?	-1%	-17%
Cc1snnc1C(=O)NC(=S)Nc1ccccc1	18%[46.1 µM]	-14%	0%[46.1 µM]	8.9µM*	-11%	i
N#CSCC(=O)c1cccc2ccccc12	?	?	?	32µM*	-7%	-15%
Nc1nc(N)c2cc(Sc3ccc4ccccc4c3)ccc2n1	.	?	.	1%	.	.
CC(C)(CO)NC(=O)c1cnn(-c2ncc3c(n2)-c2ccccc2CC3)c1C1CC1	.	41%	.	.	-8%	-14%
O=C(NC(=S)Nc1cccnc1)c1ccccc1	.	64%	?	22µM*	0%	-4%
CC1CCC(C(=O)c2c(O)c3ccccc3oc2=O)CC1 (centres undefined)	2%	-8%	3%	9%	.	.
Cc1ccc(C(=O)CSc2cnc3ccccc3n2)cc1C	?	?	18µM*	12%	13%	-14%
COc1cccc(C(=O)Nc2cccc(-c3cn4c(C)csc4n3)c2)c1OC	16%[46.1 µM]	1%	.	-7%	-3%	-6%
COc1ccc(S(=O)(=O)N2CCC(c3nnnn3-c3ccccc3)CC2)cc1OC	?	25µM*	-21%[46.1 µM]	6%	-20%	-19%
CCCCn1c(NC(=O)c2ccco2)c(C(=O)OCC)c2nc3ccccc3nc21	-9%	.	-25%	25µM*	12%	-13%
O=C(c1cnn2c1NC(c1ccc(Br)cc1)CC2C(F)(F)F)N1CCN(C23CC4CC(CC(C4)C2)C3)CC1 (centres undefined)	2%	?	16µM*	-15%	.	.
Cc1ccc(C(=O)NC(=S)NNS(=O)(=O)c2ccccc2)cc1	?	-2%	-11%[46.1 µM]	13µM*	-15%	-21%
COc1cc(/C=C2\CC/C(=C\c3cc(OC)c(OC)c(OC)c3)C2=O)cc(OC)c1OC	-22%	?	?	-16%	-17%	-9%
Nc1ccc(C(=O)C(=O)c2ccc(N)cc2)cc1	.	8%	.	-3%	-18%	i
CN(C)CCn1c(=N)n(CC(O)c2ccc(Cl)c(Cl)c2)c2ccccc21 (centres undefined)	.	?	.	2%	.	.
COc1cc2nc(N3CCNCC3)nc(N)c2cc1OC	4%	9%	?	-15%	.	.
N#CCn1c(CCl)nc2ccccc2c1=O	.	7.9µM*	.	28µM*	.	.
O=C(CSc1nc(C2CC2)nc2ccccc12)Nc1ccccc1N1CCOCC1	.	25µM*	.	.	.	.
Cc1cccc(N2CCc3c2nc2ccc(Br)cc2c3N)c1	10%	.	?	1%	?	11µM*
Cc1cc(/C=C2\SC(=S)NC2=O)c(C)n1-c1ccc(O)cc1	.	-2%	.	-27%	-2%	?
COC(=O)C1=C(C)NC(=O)NC1c1cn(-c2ccccc2)nc1-c1ccc(OC)c(Br)c1 (centres undefined)	-28%[46.1 µM]	4%	?	1%	-15%	-11%
COc1ccc(C(=O)C(C)OC(=O)c2cccc(S(=O)(=O)Nc3cc(Cl)c(OC)cc3OC)c2)cc1 (centres undefined)	?	19%	7.1µM*	2%	-25%	-9%
COc1ccccc1CN(CC(=O)NCc1ccco1)C(=O)CNS(=O)(=O)c1ccc(C)cc1	-1%	0%	1%	28µM*	-27%	.
